Assay results taken from article PMC6212790, “How bacterial xenogeneic silencer rok distinguishes foreign from self DNA in its resident genome”.
Whole data set: some 33,000 sequences, median “e-score” near -0.037, cut for the highest 2% near 0.34. Only a selection was taken, and the highest values are over-represented in it overall.

Biological target: T1, GST-Rok (full length) (Bacillus subtilis subsp. subtilis str. …, UniProt O34857 1-191)
T1 sequence: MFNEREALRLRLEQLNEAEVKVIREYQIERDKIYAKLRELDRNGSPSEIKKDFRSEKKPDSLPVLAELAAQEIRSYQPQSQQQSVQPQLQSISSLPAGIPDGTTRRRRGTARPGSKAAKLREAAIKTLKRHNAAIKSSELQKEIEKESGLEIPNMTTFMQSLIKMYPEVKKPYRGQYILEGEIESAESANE
Experiment: protein binding microarray; Rok is a gene silencer of Bacillus subtilis; high values mean tight binding
Conditions: protein: recombinant; tags: GST (pTH5325, pDEST15-Magic modified); dsDNA, one strand shown
Procedure, shortened: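 Each has a 25-mer constant primer and a 35-mer variable part from a de Bruijn sequence of order 10, covering every non-palindromic 8-mer at least 32 times (palindromic 16). Preference for each 8-mer is given as a rank-based, unitless enrichment score (E-score). Its range runs from 0.5 (most favored) to −0.5 (most disfavored).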

Going from ACGTTGGA to CTCACTCA, the binding signal rises from -0.0982 E-score to 0.0449 E-score.

Compared with ATGGTATG, AATCTCCG is lower in binding signal: 0.0823 E-score for the first, 0.0469 E-score for the second.

First: ACCCGCAG
Second: ATAAACAA
The binding signal of the first is lower: -0.2 E-score for the first, 0.0341 E-score for the second.

Compared with TAATAACA, AATGGGAG is lower in binding signal: 0.238 E-score for the first, -0.0919 E-score for the second.

Going from GTTATCTA to AACTTCGG, the binding signal falls from 0.285 E-score to -0.044 E-score.

Going from TACGAGAA to AAATCTAC, the binding signal rises from 0.113 E-score to 0.398 E-score.

Going from AAATCTAA to AAATCTAT, the binding signal rises from 0.157 E-score to 0.315 E-score.

Going from CGCATCGC to AAGTCCCG, the binding signal falls from -0.115 E-score to -0.14 E-score.

Going from GATAGAAA to TATAGAAA, the binding signal rises from 0.307 E-score to 0.363 E-score.

Compared with CATAGAAA, AATAGAAC is lower in binding signal: 0.129 E-score for the first, 0.0621 E-score for the second.

Compared with AATAGAAA, AATAGAAT is lower in binding signal: 0.371 E-score for the first, 0.329 E-score for the second.

Going from ATGTGCTA to CCATATCC, the binding signal falls from 0.222 E-score to -0.0185 E-score.

Compared with CGCGGCAA, CTTACTCA is lower in binding signal: 0.00655 E-score for the first, -0.0171 E-score for the second.

Going from CGTTGAAG to AACGGCGC, the binding signal falls from 0.0718 E-score to -0.0478 E-score.

Compared with ATAGCGAG, CTAGTTAA is higher in binding signal: -0.0541 E-score for the first, 0.349 E-score for the second.

First: GTAGTTCA
Second: GTAGTTAA
The binding signal of the first is lower: 0.217 E-score for the first, 0.431 E-score for the second.

First: CGAGTTAA
Second: CAAGTTAA
The binding signal of the first is higher: 0.153 E-score for the first, 0.0371 E-score for the second.

First: GAAGTTAA
Second: AGACTGGA
The binding signal of the first is higher: 0.277 E-score for the first, -0.123 E-score for the second.

Compared with ACATAGTC, AGTTACGA is higher in binding signal: 0.114 E-score for the first, 0.167 E-score for the second.

Compared with ATTCACGA, AAACAGCT is higher in binding signal: -0.0154 E-score for the first, 0.0473 E-score for the second.

First: CCTTCACA
Second: ATGCTATA
The binding signal of the first is lower: 0.0629 E-score for the first, 0.339 E-score for the second.

First: GAGCTATA
Second: GAGCTACA
The binding signal of the first is higher: 0.145 E-score for the first, 0.0398 E-score for the second.

First: CAGCTACA
Second: TAGCTACA
The binding signal of the first is lower: 0.0906 E-score for the first, 0.37 E-score for the second.

Going from CTGCTATA to TAGCTATA, the binding signal rises from 0.0937 E-score to 0.346 E-score.

Going from GTGCTATA to AAGCTATA, the binding signal rises from 0.147 E-score to 0.231 E-score.

Compared with AAACTCCA, CTCACTGC is higher in binding signal: -0.0432 E-score for the first, 0.0486 E-score for the second.

Compared with AACGAATT, ATAACAAT is lower in binding signal: 0.325 E-score for the first, 0.266 E-score for the second.

Compared with AACAACAC, AATTTACA is higher in binding signal: -0.114 E-score for the first, 0.305 E-score for the second.

Going from AAATTACT to CAATTACC, the binding signal falls from 0.386 E-score to 0.133 E-score.

First: AAATTACC
Second: AATTTACT
The binding signal of the first is lower: 0.347 E-score for the first, 0.384 E-score for the second.

First: AATTTACC
Second: GAATTACC
The binding signal of the first is higher: 0.296 E-score for the first, 0.216 E-score for the second.

Going from GATTTACC to AATTTACG, the binding signal rises from 0.275 E-score to 0.292 E-score.

Going from AAATTACA to GATTTACA, the binding signal rises from 0.301 E-score to 0.345 E-score.

Compared with AAATTACG, GCCGATGA is lower in binding signal: 0.194 E-score for the first, -0.108 E-score for the second.

Going from AGGTGAGC to ATTGATTC, the binding signal rises from -0.0616 E-score to 0.127 E-score.

Compared with TGCAGTAA, ATGGTAGG is higher in binding signal: 0.194 E-score for the first, 0.243 E-score for the second.

Going from CTGGTATA to ATGGTAGA, the binding signal rises from 0.303 E-score to 0.444 E-score.

Going from GTGGTAAA to ATGGTAGC, the binding signal rises from 0.192 E-score to 0.287 E-score.

First: CTGGTAGA
Second: ATGGTATA
The binding signal of the first is lower: 0.335 E-score for the first, 0.381 E-score for the second.

Compared with ATGGTATC, GTGGTAGA is higher in binding signal: 0.165 E-score for the first, 0.435 E-score for the second.

First: TGCCAGCA
Second: CGTCACAA
The binding signal of the first is higher: 0.156 E-score for the first, -0.0647 E-score for the second.

First: TATAACGA
Second: CCTATGCC
The binding signal of the first is higher: 0.245 E-score for the first, -0.0371 E-score for the second.

Going from TCAACCAA to CGAATCTC, the binding signal falls from -0.0239 E-score to -0.0708 E-score.
